TrxR1 substrate – qHTS Assay for Substrates of Mammalian Selenoprotein Thioredoxin Reductase 1 (TrxR1): qHTS; Thioredoxin reductase 1, cytoplasmic (Rattus norvegicus), O89049; purified TrxR1 substrate turnover, NADPH consumption readout; Potency, µM (series often up to 114 µM), for inactives: at the highest dose activity change, negative = substrate turnover; 390,000 tested, 0.01% active; note: % is set by controls: 0 for no effect and ±100 for the full control effect; nearly all actives have a fitted effect of over 50% in size
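Rat TrxR1, dispensed at 90 nM, was prereduced with 400 uM NADPH (final) for 5 min at ~22 deg C, then incubated with compound 15 min before 400 uM selenite. A first-read NADPH fluorescence drop versus no-compound background flagged substrates.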
Nrf2 activator – qHTS of Nrf2 Activators; AREc32 ARE-luciferase reporter (MCF7-derived line), luminescence, 24 h; Potency, µM (highest dose often 46.1 µM), for inactives: at the top dose activation, actives largely listed as activators; 410,000 tested, 0.31% active; note: % of control where 0% means no effect; nearly all actives have a fitted effect of over 65% in size
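For detection, Steady-Glo was added and plates sat 30 min at RT; before that, AREc32_Fluc cells grown overnight in OPTI-MEM/5% FBS had been treated with 23 nL compound for 24 hr at 37 deg C.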
Nrf2 block – Nrf2 qHTS screen for inhibitors | Potency, µM (doses to about 46 µM), inactives show top-dose activity change, negative = inhibition, usual class: inhibitors | A549 ARE-Fluc reporter, luciferase luminescence, 18-24 h | AID 504444, 2011 | 360,000 tested, 2.1% active; note: % is set by controls: 0 for no effect and ±100 for the full control effect; nearly all actives have a fitted effect of over 60% in size
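Concentration-response testing used A549 ARE_Fluc cells at 5000 cells/well. Following an 18-24 h compound incubation, viability was read by fluorescence (Ex 405/Em 525) and luciferase output by luminescence.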
GALK inhibitor – qHTS Assay for Inhibitors of Human Galactokinase (GALK) | Potency, µM (series often up to 57.5 µM), for the others: at the highest dose activity change, negative = inhibition, actives largely listed as inhibitors | Purified GALK, Kinase-Glo residual ATP luminescence | 270,000 tested, 0.007% active | AID 1868, 2009 | P51570; note: % is set by controls: 0 for no effect and ±100 for the full control effect
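GALK at 5 nM final was combined with compound, 35 uM ATP and 100 uM galactose in HEPES pH8.0 with MgCl2 and DTT. The reaction ran one hour at room temperature before luminescent ATP detection.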
TrxR1 inh – qHTS Assay for Inhibitors of Mammalian Selenoprotein Thioredoxin Reductase 1 (TrxR1): qHTS; AID 588453, 2011; Potency, µM (series often up to 114 µM), for inactives: at the highest dose activity change, negative = inhibition, actives largely listed as inhibitors; Thioredoxin reductase 1, cytoplasmic (Rattus norvegicus), O89049; 390,000 tested, 1% active; recombinant rTrxR1, NADPH fluorescence consumption, selenite substrate; note: % is set by controls: 0 for no effect and ±100 for the full control effect; nearly all actives have a fitted effect of over 65% in size
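Rat TrxR1 (90 nM in the dispensed reagent) was pre-reduced with 400 uM NADPH for 5 min at room temperature, then incubated with compound for 15 min. After 400 uM selenite was added, NADPH fluorescence (Ex 340/Em 450 nm) was followed for 8 min.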
A549 tox-1 – Nrf2 qHTS screen for inhibitors: counterscreen for cytotoxicity. A549 ARE-Fluc cells, CellTiter-Fluor viability, 18-24 h. AID 504648, 2011. Potency, µM (titrated, usually from 46 µM), inactives show top-dose activity change, negative = cytotoxicity, most hits filed as inhibitors. 390,000 tested, 0.16% active; note: % is set by controls: 0 for no effect and ±100 for the full control effect
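A549 ARE-Fluc cells in 5% FBS OPTI-MEM, 5000 cells/well, rested 2 h then exposed to compounds in concentration-response for 18-24 h at 37 °C. Viability by CellTiter-Fluor fluorescence (Ex 405/Em 525) after 30 min; luciferase luminescence (BugLite, 15 min, RT) read afterwards.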
FLuc enzyme inh – Nrf2 qHTS screen for inhibitors: Purified Fluc Biochemical Counterscreen for Hit Validation; shares compounds with Nrf2 block; purified firefly luciferase, luminescence inhibition; Potency, µM (doses to about 57.5 µM), for the others: top-dose activity change, negative = inhibition, most hits filed as inhibitors; 1,400 tested, 4% active; AID 720522, 2013; note: % is set by controls: 0 for no effect and ±100 for the full control effect; nearly all actives have a fitted effect of over 65% in size
Target sequence (P08659 whole entry, looked up): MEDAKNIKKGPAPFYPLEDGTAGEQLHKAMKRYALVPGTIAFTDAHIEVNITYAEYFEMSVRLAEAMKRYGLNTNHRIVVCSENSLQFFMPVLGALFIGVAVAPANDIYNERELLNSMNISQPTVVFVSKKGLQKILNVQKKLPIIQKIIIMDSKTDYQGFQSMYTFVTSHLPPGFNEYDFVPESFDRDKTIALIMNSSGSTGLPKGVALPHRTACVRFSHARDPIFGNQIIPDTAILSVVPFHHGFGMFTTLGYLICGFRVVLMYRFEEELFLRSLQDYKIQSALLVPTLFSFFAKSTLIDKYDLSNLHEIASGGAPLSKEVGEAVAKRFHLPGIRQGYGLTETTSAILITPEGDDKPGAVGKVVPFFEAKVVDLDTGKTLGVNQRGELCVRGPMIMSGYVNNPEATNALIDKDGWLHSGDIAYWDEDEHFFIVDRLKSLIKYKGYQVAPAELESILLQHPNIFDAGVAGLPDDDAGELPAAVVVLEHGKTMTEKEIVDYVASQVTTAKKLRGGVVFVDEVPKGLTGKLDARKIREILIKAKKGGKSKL
A549 tox-2 – Nrf2 qHTS screen for inhibitors: A549 ARE-Fluc Cytotoxicity Counterscreen for Hit Validation | shares compounds with Nrf2 block | A549 ARE-Fluc cells, cytotoxicity counterscreen | Potency, µM (doses to about 46.1 µM), inactives show at the highest dose activity change, negative = cytotoxicity, actives largely listed as inhibitors | 1,400 tested, 2% active;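 note: cells exposed to compounds for 18 to 24 hours; % is set by controls: 0 for no effect and ±100 for the full control effect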
ARE-Fluc inh – Nrf2 qHTS screen for inhibitors: Nrf2 A549 ARE-Fluc Confirmation Assay for Hit Validation; shares compounds with Nrf2 block; A549 ARE-firefly luciferase reporter, luminescence; Potency, µM (titrated, usually from 46.1 µM), for the others: at the highest dose activity change, negative = inhibition, hits mostly inhibitors; 1,400 tested, 74% active; AID 720524, 2013; note: % is set by controls: 0 for no effect and ±100 for the full control effect; nearly all actives have a fitted effect of over 65% in size
Starred values were filed as active, the others as inactive; [ ] = another dose, or the depositor's remark. Shown are actives, neighbours in structure and some others; about 3% of the full set was active somewhere. Calls come from the whole dose curve; as a rule, active = well fitted curve in the direction sought with a large enough effect; inconclusive = small, poorly fitted or top-dose-only effect, or another doubt; inactive = no such curve, though single readings can be large; an effect the other way counts as inactive or inconclusive. Potency is the fitted concentration of half-maximal effect.

`CCc1ccc(-c2nc(CSCC(=O)N3CCN(c4ccc(F)cc4)CC3)c(C)o2)cc1` gave TrxR1 substrate -7.1%, Nrf2 activator 0.4%, Nrf2 block 7.31µM*, TrxR1 inh -8.8%, A549 tox-1 -20.2%, FLuc enzyme inh -14.3% and A549 tox-2 -7.3%.
For C[C@]12CC[C@H]3C(=CCc4cc(O)ccc43)[C@@H]1CCC2=O the results were TrxR1 substrate 1.2%, Nrf2 activator 4.7%, Nrf2 block inconclusive, GALK inhibitor 4.4%, TrxR1 inh inconclusive and A549 tox-1 -0.9%.
CC(=O)OC1CC2(O)C3CCC4CC(O)CCC4(C)C3CCC2(C)C1C1=CC(=O)OC1 (stereo unspecified) was read as TrxR1 substrate -2.7%, Nrf2 activator -2.2%, Nrf2 block 0.0651µM*, TrxR1 inh -7.6%, A549 tox-1 inconclusive, FLuc enzyme inh 2.1%, A549 tox-2 inconclusive and ARE-Fluc inh 0.058µM*.
`Cc1ccc(-c2cc(-c3ccc(C)cc3)[n+](C)o2)cc1` gave TrxR1 substrate 36.9%, Nrf2 activator 0.3%, Nrf2 block 5.17µM*, TrxR1 inh -4.5%, A549 tox-1 inconclusive, FLuc enzyme inh -19.6%, A549 tox-2 -17.5% and ARE-Fluc inh 3.66µM*.
Screening C[C@H]1C[C@@H](C)C(=O)[C@@H]([C@H](O)CC2CC(=O)NC(=O)C2)C1 returned TrxR1 substrate 4.7%, Nrf2 activator -2.1%, Nrf2 block 0.411µM*, GALK inhibitor -0.1%, TrxR1 inh 15.9%, A549 tox-1 inconclusive, FLuc enzyme inh 0.1%, A549 tox-2 -27.2% and ARE-Fluc inh 13µM*.
Cc1cc(/C=C2\C(=O)NC(=O)N(c3ccc(Cl)cc3)C2=O)c(C)n1C was read as TrxR1 substrate -5.5%, Nrf2 activator 5.8%, Nrf2 block 10.7%, GALK inhibitor 1.4%, TrxR1 inh inconclusive and A549 tox-1 -9.4%.
`O=C(COc1ccc(S(=O)(=O)N2CCOCC2)cc1)N1CCN(Cc2ccc3c(c2)OCO3)CC1` gave TrxR1 substrate 0.1%, Nrf2 activator -0.1%, Nrf2 block inconclusive, GALK inhibitor 2.6%, TrxR1 inh 9.1% and A549 tox-1 -7.0%.
For CC1=CC(O)C(O)C2(C)C1CC1OC(=O)CC3C(C)C(O)C(=O)C2C13CO (stereo unspecified) the results were TrxR1 substrate -14.6%, Nrf2 activator -1.9%, Nrf2 block 2.06µM*, TrxR1 inh -20.1%, A549 tox-1 inconclusive, FLuc enzyme inh 3.4% and A549 tox-2 -28.9%.
